# Reference: ChEMBL document CHEMBL3988442, “University of Dundee, Small-Polar-MMV Screening Library” (2021)
# For part of these data: Results with a measured potency or affinity are listed apart.
# Legend:
# Parameters in all cases: scale not given: direction of the effect not stated beside the values
# [1] = target: Protein translocase subunit SecA (Escherichia coli (strain K12)) (UniProt P10408); assay: Assay to Identify E. coli SecA ATPase Inhibitors; format: functional; details: 30 µM
# [2] = target: T1, Ubiquitin-activating enzyme e1, putative (Leishmania donovani (strain BPK282A1)) (UniProt E9BSI1); assay: Leishmania donovani Ubiquitin Activating Enzyme (LdE1); format: functional; details: 30 µM
# T1 sequence (whole entry): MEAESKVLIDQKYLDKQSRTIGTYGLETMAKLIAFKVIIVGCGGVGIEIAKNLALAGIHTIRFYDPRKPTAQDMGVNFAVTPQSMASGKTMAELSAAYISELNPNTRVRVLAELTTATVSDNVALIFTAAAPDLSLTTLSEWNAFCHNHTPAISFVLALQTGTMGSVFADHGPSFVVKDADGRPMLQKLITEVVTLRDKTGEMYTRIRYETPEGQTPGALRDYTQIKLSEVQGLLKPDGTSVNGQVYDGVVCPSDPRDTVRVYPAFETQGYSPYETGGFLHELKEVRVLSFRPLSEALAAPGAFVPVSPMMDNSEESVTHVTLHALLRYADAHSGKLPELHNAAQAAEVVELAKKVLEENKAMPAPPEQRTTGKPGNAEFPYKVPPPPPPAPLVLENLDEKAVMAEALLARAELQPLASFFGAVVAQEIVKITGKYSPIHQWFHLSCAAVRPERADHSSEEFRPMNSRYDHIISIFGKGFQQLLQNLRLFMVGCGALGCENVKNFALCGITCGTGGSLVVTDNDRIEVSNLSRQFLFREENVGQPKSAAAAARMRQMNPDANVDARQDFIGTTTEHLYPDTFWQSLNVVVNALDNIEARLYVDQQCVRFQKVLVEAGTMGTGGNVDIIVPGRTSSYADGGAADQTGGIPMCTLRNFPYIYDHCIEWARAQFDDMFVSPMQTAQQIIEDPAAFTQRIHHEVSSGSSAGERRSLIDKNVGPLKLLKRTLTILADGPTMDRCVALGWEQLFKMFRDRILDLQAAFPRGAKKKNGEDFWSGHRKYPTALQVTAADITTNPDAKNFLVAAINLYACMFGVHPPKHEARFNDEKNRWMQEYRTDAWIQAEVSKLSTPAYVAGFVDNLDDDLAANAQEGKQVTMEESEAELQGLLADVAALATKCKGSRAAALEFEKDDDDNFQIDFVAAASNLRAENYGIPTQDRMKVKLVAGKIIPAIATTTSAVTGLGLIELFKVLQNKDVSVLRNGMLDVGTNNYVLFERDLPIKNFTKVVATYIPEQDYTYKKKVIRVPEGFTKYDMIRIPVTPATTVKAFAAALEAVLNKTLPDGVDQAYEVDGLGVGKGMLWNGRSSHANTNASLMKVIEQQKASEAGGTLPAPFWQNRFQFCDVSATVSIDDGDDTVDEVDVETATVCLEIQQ
# [3] = target: T2, Aspartate--tRNA(Asp/Asn) ligase (Mycobacterium tuberculosis (strain ATCC 25618 / H37Rv)) (UniProt P9WFW3); assay: Assay for Asp RNA synthetase-1 from Mycobacterium tuberculosis; format: functional; details: 30 µM; also: in the data most compounds retested in dose-response had high values
# T2 sequence (whole entry): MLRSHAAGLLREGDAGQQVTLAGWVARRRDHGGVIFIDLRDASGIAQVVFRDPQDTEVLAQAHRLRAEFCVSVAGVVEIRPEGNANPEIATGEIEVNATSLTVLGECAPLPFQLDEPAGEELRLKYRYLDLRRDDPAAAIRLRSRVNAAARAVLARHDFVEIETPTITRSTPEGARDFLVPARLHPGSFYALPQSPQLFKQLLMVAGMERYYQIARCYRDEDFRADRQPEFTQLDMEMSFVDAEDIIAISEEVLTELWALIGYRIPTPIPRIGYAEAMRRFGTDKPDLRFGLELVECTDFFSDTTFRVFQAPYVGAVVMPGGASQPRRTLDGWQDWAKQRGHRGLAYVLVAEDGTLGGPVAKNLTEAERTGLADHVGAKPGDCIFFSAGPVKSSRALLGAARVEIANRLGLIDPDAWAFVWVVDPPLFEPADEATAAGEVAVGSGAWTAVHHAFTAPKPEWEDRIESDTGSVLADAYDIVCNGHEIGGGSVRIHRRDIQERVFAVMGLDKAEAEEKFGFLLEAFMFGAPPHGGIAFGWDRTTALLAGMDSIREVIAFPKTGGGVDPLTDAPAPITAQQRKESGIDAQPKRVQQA
# [4] = target: AMP-activated protein kinase, AMPK (Homo sapiens) (UniProt P54646+O43741+P54619+Q9UGJ0+Q9Y478+Q13131+Q9UGI9); assay: AMP-dependent Kinase enzyme assay. An in vitro enzyme assay that detects ADP turnover that is directly proportional to AMPK activity. This uses naive AMPK that is activated during the assay with MK-8722; format: functional; details: 30 µM
# [5] = target: Sialic acid-binding Ig-like lectin 9 (Homo sapiens) (UniProt Q9Y336); assay: Hs-Siglec9 ALPHAscreen SOP 20170721; details: 10 µM
# [6] = system: Trypanosoma cruzi; assay: Trypanosoma cruzi phosphomannomutase and mannose-1-phosphate guanylyltransferase assay; format: functional; details: 10 µM
# [7] = target: T3, Arginase-2, mitochondrial (Homo sapiens) (UniProt P78540); assay: in vitro enzyme assay to detect the production of urea directly proportional to the activity of Arginase II; format: functional; details: 33.3 µM; also: in the data most compounds retested in dose-response had high values
# T3 sequence (whole entry): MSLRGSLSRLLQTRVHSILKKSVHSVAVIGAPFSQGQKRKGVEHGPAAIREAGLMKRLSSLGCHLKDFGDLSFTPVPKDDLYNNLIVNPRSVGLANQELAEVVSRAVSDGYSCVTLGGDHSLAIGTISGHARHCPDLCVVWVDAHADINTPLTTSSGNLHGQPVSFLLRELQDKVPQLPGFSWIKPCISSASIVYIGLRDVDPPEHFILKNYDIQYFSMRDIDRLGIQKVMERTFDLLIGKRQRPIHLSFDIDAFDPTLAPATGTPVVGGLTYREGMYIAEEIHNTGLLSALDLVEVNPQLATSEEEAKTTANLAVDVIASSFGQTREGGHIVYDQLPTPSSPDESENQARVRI
# [8] = target: T4, Proteasome subunit beta (Trypanosoma cruzi) (UniProt O96673); assay: Trypanosoma cruzi proteasome chymotrypsin-like activity (TcProtChymo) assay.; also: in the data most compounds retested in dose-response had high values; format: functional; details: 9.37 µM
# T4 sequence (whole entry): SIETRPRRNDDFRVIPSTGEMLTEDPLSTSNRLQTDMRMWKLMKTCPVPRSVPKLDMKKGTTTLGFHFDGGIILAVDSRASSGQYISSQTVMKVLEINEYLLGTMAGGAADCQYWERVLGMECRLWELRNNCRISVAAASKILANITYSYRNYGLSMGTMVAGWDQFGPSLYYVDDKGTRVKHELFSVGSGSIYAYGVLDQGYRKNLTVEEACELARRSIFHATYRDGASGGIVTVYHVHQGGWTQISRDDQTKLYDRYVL
# [9] = organism: Homo sapiens; assay: To identify inhibition of the IFN signalling (Jak-Stat) pathway via expression of an eGFP reporter gene under the control of an IFN-stimulated response element (ISRE) containing MxA promoter.; format: functional; details: 30 µM
# [10] = target: Shiga toxin 2 (Escherichia coli O157:H7) (UniProt P09385+P09386); assay: E. coli 0.157:H7 Shiga Toxin SOP - stx2 screening assay; format: functional; details: 30 µM
# [11] = target: T5, Tyrosyl-tRNA synthetase, putative (Trypanosoma cruzi (strain CL Brener)) (UniProt Q4DSP6); assay: Trypanosoma cruzi tyrosyl tRNA synthetase (TcYRS) _High Tyrosine SOP; format: functional; details: 30 µM; also: in the data most compounds retested in dose-response had high values
# T5 sequence (whole entry): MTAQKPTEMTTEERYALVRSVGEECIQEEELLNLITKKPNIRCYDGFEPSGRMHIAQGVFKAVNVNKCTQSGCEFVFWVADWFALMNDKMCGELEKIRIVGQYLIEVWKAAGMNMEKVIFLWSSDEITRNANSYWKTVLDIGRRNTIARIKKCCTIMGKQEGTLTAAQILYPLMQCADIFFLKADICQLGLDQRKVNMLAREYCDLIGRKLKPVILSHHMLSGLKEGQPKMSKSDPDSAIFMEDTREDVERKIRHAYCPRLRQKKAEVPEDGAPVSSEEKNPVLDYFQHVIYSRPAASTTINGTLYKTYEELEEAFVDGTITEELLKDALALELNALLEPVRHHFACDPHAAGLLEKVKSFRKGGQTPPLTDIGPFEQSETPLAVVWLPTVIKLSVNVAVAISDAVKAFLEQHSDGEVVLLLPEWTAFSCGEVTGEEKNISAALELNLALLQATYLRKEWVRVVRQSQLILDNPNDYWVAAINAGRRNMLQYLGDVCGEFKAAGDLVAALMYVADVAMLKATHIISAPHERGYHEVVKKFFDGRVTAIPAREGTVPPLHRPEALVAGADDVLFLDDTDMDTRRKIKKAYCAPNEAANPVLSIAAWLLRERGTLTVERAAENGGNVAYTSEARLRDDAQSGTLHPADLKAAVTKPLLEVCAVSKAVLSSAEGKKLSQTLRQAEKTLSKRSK
# [12] = target: T5, Tyrosyl-tRNA synthetase, putative (Trypanosoma cruzi (strain CL Brener)); assay: Trypanosoma cruzi tyrosyl tRNA synthetase (TcYRS) SOP; format: functional; details: 30 µM
# [13] = target: Chromo domain-containing protein 1 (Saccharomyces cerevisiae (strain ATCC 204508 / S288c) (Baker's yeast)) (UniProt P32657); assay: ScCHD-1 Enzyme Inhibition Assay; format: functional; details: 30 µM; also: in the data most compounds retested in dose-response had high values
# Chromo domain-containing protein 1 (Saccharomyces cerevisiae (strain ATCC 204508 / S288c) (Baker's yeast)), sequence (P32657 whole entry, the tested form may be a part): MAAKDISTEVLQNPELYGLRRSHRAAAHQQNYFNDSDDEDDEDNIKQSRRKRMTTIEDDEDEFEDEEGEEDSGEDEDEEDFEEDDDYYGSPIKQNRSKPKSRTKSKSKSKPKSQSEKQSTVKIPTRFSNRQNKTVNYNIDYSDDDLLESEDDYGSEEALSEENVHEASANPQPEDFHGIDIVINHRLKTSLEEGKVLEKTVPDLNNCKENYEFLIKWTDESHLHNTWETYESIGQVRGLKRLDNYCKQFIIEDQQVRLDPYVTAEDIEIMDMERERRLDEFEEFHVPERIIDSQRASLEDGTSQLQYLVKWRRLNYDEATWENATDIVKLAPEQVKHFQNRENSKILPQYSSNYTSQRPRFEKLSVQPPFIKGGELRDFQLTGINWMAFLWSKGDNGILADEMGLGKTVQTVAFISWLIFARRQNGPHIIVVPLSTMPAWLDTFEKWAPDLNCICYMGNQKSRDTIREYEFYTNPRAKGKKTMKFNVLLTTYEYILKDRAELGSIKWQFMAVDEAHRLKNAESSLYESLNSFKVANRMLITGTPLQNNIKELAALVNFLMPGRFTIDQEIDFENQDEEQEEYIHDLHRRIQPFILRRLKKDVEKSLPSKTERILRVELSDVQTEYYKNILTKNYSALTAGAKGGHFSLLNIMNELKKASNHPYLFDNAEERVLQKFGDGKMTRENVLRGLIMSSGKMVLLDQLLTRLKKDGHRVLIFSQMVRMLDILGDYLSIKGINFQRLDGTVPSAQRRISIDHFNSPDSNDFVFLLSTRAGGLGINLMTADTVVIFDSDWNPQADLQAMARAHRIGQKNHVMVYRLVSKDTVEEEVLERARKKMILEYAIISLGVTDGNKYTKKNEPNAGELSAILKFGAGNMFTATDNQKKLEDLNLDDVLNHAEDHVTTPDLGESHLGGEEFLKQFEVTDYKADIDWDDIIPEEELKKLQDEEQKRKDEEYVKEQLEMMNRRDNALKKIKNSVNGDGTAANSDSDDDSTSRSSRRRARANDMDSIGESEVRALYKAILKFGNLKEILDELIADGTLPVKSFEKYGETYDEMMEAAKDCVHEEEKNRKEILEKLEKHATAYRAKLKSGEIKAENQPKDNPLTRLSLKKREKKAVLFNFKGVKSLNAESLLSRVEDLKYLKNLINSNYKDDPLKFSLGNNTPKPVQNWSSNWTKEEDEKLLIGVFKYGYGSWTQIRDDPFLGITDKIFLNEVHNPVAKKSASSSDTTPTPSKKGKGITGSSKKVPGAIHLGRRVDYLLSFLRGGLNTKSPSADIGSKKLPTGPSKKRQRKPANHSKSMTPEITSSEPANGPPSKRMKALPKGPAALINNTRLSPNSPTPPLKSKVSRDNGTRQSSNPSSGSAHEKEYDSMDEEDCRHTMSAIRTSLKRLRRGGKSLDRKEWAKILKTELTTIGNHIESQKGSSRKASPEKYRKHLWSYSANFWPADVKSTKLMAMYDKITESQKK
# Sialic acid-binding Ig-like lectin 9 (Homo sapiens), sequence (Q9Y336 whole entry): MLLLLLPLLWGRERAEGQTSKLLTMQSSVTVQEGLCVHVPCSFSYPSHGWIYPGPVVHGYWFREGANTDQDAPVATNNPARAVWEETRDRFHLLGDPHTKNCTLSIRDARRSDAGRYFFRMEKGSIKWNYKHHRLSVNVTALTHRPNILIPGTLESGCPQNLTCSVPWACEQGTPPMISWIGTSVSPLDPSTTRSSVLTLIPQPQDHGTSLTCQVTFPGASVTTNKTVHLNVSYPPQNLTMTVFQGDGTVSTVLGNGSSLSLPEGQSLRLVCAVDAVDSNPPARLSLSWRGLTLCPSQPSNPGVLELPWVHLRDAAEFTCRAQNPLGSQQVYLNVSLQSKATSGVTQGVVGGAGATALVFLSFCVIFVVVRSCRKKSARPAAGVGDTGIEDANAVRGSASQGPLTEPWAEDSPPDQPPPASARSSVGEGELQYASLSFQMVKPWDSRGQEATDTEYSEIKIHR
# Protein translocase subunit SecA (Escherichia coli (strain K12)), sequence (P10408 whole entry): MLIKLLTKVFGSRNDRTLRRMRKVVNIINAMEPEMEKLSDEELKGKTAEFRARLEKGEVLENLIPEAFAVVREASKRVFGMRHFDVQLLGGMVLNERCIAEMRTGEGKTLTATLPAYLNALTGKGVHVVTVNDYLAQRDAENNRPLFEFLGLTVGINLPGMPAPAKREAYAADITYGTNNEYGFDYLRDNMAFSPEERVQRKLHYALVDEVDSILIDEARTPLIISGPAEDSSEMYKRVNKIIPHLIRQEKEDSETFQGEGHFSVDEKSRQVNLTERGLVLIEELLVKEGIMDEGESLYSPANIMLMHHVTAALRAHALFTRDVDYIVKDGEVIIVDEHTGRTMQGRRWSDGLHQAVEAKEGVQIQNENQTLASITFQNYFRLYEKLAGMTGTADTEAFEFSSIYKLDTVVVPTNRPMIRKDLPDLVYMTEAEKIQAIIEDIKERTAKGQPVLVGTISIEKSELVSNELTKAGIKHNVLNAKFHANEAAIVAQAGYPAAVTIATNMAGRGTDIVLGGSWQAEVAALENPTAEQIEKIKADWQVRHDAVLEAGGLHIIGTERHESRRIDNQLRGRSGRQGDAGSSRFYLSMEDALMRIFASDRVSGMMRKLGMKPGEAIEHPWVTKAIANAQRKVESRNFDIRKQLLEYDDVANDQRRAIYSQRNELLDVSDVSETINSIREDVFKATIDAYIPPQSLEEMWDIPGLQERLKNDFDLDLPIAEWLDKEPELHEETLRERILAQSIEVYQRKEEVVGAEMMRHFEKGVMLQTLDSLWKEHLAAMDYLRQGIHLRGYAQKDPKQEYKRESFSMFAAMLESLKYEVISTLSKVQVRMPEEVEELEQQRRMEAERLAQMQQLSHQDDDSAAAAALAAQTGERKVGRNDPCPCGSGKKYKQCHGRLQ
Structure (SMILES),Percent Effect [1] [%],Percent Effect [2] [%],Percent Effect [3] [%],Percent Effect [4] [%],Percent Effect [5] [%],Percent Effect [6] [%],Percent Effect [7] [%],Percent Effect [8] [%],Percent Effect [9] [%],Percent Effect [10] [%],Percent Effect [11] [%],Percent Effect [12] [%],Percent Effect [13] [%]
Cc1nc(CN2C[C@@H]3OCCN(c4ncc(F)cn4)[C@@H]3C2)cs1,0.0245,5.33,-1.08,7.05,2.47,-1.74,-58.6,11.3,-21.1,2.24,4.17,15,-7
CC(=O)N1CCOCC2(CN(Cc3ccccn3)CCO2)C1 (configuration not stated),-4.37,-2.67,0.233,-1.22,-2.37,4.25,2.33,9.74,-30.1,-6.22,2.08,2.5,-3.93
Cc1n[nH]c2c1C(c1ccsc1)SCC(=O)N2 (configuration not stated),0.859,15.6,6.57,7.18,-13.4,-4.24,0.645,16,19.9,1.07,5.29,6.41,-7.85
O=C(c1cscn1)N1CCN2C[C@H](OCc3cccnc3)C[C@H]2C1,4.53,16,2.54,2.68,-10.9,-9.05,6.76,12.1,0.411,-22.2,5.32,3.85,1.28
CNC(=O)[C@@]12CCCN(c3ncccn3)[C@@H]1CN(C)C2,-7.94,5.2,-0.539,20.5,-6.43,-6.21,4.52,9.4,14.9,-9.88,-4.23,-1.28,-2.69
CN1CCCC(c2n[nH]c3ncccc23)C1 (configuration not stated),-3.58,-1.35,-7.01,6.99,2.48,-0.198,-0.232,5.93,-5.01,1.35,2.15,1.3,6.39
CN(C)c1ncc2c(n1)C1(CCN(CC3CC3)C1)COC2 (configuration not stated),2.42,0,0.342,0.164,8.71,-4.37,0.798,13.1,-7.22,-16.3,7.29,11.1,-5.42
CC(c1ccc(F)cc1)N1CCN(Cc2ccc(C#N)cc2)CC1 (configuration not stated),-5.23,13.5,-0.88,-5.75,2.94,-4.81,-0.401,7.57,18.8,24.7,4.43,13.6,-5.01
CN(Cc1cccnc1)[C@@H]1CN(CC2CC2)[C@@H]2CCCO[C@H]12,-1.86,2.67,3.49,2.59,2.23,-4.05,-57.2,3.42,-1.28,-18,2.08,5,-8.32
